The values that follow come from PubChem BioAssay (NCATS).

Results filed as inconclusive are left out. Calls of active or inactive are those of the source. Unless noted, calls come from the whole dose curve; as a rule, active = well fitted cell-killing curve with a large enough effect; inconclusive = small, poorly fitted or top-dose-only effect; inactive = flat fitted curve, though single readings scatter.

Experiment [1] is described as follows: Cell Viability - LYMP2-020 (AID 986).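 Note: series mostly up to about 92 µM; cells exposed to compound for 24 h at 37 °C; plate controls were DMSO only for no effect and tetraoctylammonium bromide at 92 µM for full effect; nearly all actives have a fitted effect of over 55% in size.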 The procedure, abridged: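 Acute cytotoxicity in a human lymphoblastoid line is scored as a concentration-dependent fall in cellular ATP after 24 hr at 37 C in complete medium. The positive control is tetraoctylammonium bromide, and potency is given as Hill-fit AC50.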
A short description of experiment [2]: Cell Viability - LYMP2-022 (AID 987).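 Note: cells exposed to compound for 24 hr; 0% = DMSO alone and full effect = tetraoctylammonium bromide at 92 µM; nearly all actives have a fitted effect of over 55% in size.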 The procedure, abridged:
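Acute toxicity in a human lymphoblastoid line is scored as decreased intracellular ATP after 24 hr compound treatment at 37 C. ATP is measured by CellTiter-Glo luminescence; curves are fitted with the Hill equation to give AC50.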

The nature of experiment [3]: Cell Viability - LYMP2-024 (AID 988).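 Note: cells exposed to compound for 24 hr at 37 °C; plate controls were DMSO only for no effect and 92 µM tetraoctylammonium bromide for full effect; nearly all actives have a fitted effect of over 60% in size.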 The method in brief: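 Acute toxicity is measured as concentration-dependent loss of intracellular ATP in a human lymphoblastoid line treated 24 hours at 37 C. Luciferase luminescence quantifies ATP; AC50 values come from standard Hill-equation modelling.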
A short description of experiment [4]: Cell Viability - LYMP2-026 (AID 989).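 Note: cells exposed to compound for 24 h at 37 °C; % is set by controls: 0 for no effect and ±100 for the full control effect; nearly all actives have a fitted effect of over 50% in size.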 The procedure, abridged: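 Concentration-dependent loss of intracellular ATP in human lymphoblastoid cells after 24 hr at 37 C, quantified by luciferase luminescence. AC50 derived from standard Hill equation.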
A short description of experiment [5]: Cell Viability - LYMP1-002 - Assay at 24 hr (AID 993). Note: % is set by controls: 0 for no effect and ±100 for the full control effect. The method in brief: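 qHTS, LYMP1-002 lymphoblastoid, 24 h cpd, 37 C, CellTiter-Glo ATP luminescence; AC50 via Hill eq.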
Experiment [6] in a line: Cell Viability - LYMP1-002 - Assay at 40 hr (AID 994).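 Note: 0% = DMSO only and full inhibition = 92 µM tetraoctylammonium bromide; nearly all actives have a fitted effect of over 60% in size.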 The procedure, abridged:
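Viability in the human lymphoblastoid line was measured as intracellular ATP via CellTiter-Glo after 40 hr compound exposure. Tetraoctylammonium bromide served as positive control.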

The nature of experiment [7]: qHTS Assay for Identification of Small Molecule Inducers of Hypoxia Response (AID 2120; active = well fitted curve in the direction sought with a large enough effect in the signal ratio, with a control signal flat, not every such curve was filed as active; the % refers to the signal ratio; note: 0% is about no effect). The procedure, abridged:
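Induction of beta-lactamase reporter activity was measured in CellSensor HRE-bla ME-180 cells after 17 h compound treatment at 37 degrees C, using CCF4 substrate and the 460nm/530nm emission ratio to derive AC50 values.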
In general terms: qHTS replaces the single test concentration by a dilution series.

Experiment [8] has as its target Estrogen receptor (Homo sapiens) (UniProt P03372). Nature of the experiment: qHTS assay for small molecule antagonists of estrogen receptor alpha signaling (AID 588513; active = well fitted curve in the direction sought with a large enough effect in the signal ratio, with a control signal flat, not every such curve was filed as active; the % refers to the signal ratio; note: % is set by controls: 0 for no effect and ±100 for the full control effect). The procedure, abridged: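 Fluorescence from CCF4 substrate after 2 h at room temperature gave reporter activity; cells had been exposed to compound and 0.5nM 17-beta-estradiol for 18 h at 37 C. Hill-equation fitting yielded IC50 and maximal response.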

Experiment [9] has the same target. As to the kind of experiment: qHTS assay for small molecule agonists of estrogen receptor alpha signaling (AID 588514; calls by dose curve;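 note: 0% = vehicle only and 100% = reference agonist; nearly all actives have a fitted effect of over 70% in size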). The method in brief: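 Reporter-gene assay. […] controls beta-lactamase in HEK 293 GripTite cells; after 18 hrs with compound, CCF4 substrate is added for 2 hrs and fluorescence is read.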
Experiment [10] deals with Glucocorticoid receptor (Homo sapiens) (UniProt P04150). As to the kind of experiment: qHTS assay for small molecule agonists of glucocorticoid receptor signaling (AID 588532; active = well fitted curve in the direction sought with a large enough effect in the signal ratio, with a control signal flat; the % refers to the signal ratio;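 note: 100% = dexamethasone at 0.1 µM and 0% = DMSO only wells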). The following applies: HeLa MMTV-bla, beta-lactamase ratio, agonist, 18 h; stronger effect = higher value; percent of dexamethasone control, DMSO zero. The procedure, abridged: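 HeLa GRE-bla reporter cells; 18 h compound exposure at 37 C; 2 h CCF4 loading at room temperature; fluorescence at 460 and 530 nm; EC50 by Hill equation.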

For experiment [11] the target is unchanged. As to the kind of experiment: qHTS assay for small molecule antagonists of glucocorticoid receptor signaling (AID 588533; active = well fitted inhibition curve with a large enough effect in the signal ratio, with a control signal flat, not every such curve was filed as active; the % refers to the signal ratio; note: % is set by controls: 0 for no effect and ±100 for the full control effect). The procedure, abridged: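 Antagonist-mode qHTS: compound titrations added to GRE-bla HeLa cells, then dexamethasone 2 nM final; 18 h, 37 C. CCF4 FRET fluorescence normalized to dexamethasone and DMSO; IC50 from Hill fit.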
Experiment [12] deals with Peroxisome proliferator-activated receptor gamma (Homo sapiens) (UniProt P37231). As to the kind of experiment: qHTS assay for small molecule agonists of peroxisome proliferator-activated receptor gamma signaling (AID 588536; active = well fitted curve in the direction sought with a large enough effect in the signal ratio, with a control signal flat, not every such curve was filed as active; the % refers to the signal ratio;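 note: 0% = DMSO basal wells and 100% = rosiglitazone at 2 µM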). The method in brief: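 Ratiometric blue/green fluorescence (405 nm excitation; 460 and 530 nm emission) from CCF4-loaded HEK293 reporter cells serves as signal. Exposure to test compounds lasts 16 h at 37 C in medium containing 1% charcoal/dextran-treated serum.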

The target in experiment [13] is Vitamin D3 receptor (Homo sapiens) (UniProt P11473). As to the kind of experiment: qHTS assay for small molecule antagonists of vitamin D receptor signaling (AID 588541; calls by dose curve;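 note: receptor activated by calcitriol during compound treatment; series mostly up to about 77 µM; % is set by controls: 0 for no effect and ±100 for the full control effect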). The procedure, abridged:
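VDR-UAS-bla HEK293T cells in 2% charcoal-stripped FBS were stimulated with 1-alpha,25-dihydroxyvitamin D3 (3 nM final) plus compound for 16 h at 37 C. The beta-lactamase CCF4 readout was normalized to 50 nM agonist and DMSO, and Hill fits gave IC50.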

For experiment [14] the target is unchanged. Nature of the experiment: qHTS assay for small molecule agonists of vitamin D receptor signaling (AID 588543; calls by dose curve;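 note: 0% = DMSO basal and 100% = reference agonist control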). The method in brief:
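Reporter cells (HEK293T, VDR-UAS-bla) were seeded in medium with 2% charcoal-stripped serum and incubated 5 h, then compounds in concentration series were added for 16 h at 37 °C. Stimulation was scaled between DMSO basal and 50 nM 1α,25-dihydroxyvitamin D3.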

A short description of experiment [15]: qHTS assay for small molecule antagonists of peroxisome proliferator-activated receptor delta signaling (AID 588535; active = well fitted inhibition curve with a large enough effect in the signal ratio, with a control signal flat, not every such curve was filed as active; the % refers to the signal ratio;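 for max response: cells co-treated with a PPAR-delta agonist as stimulator during compound exposure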). The following applies: HEK293T PPARd-UAS-bla, beta-lactamase FRET ratio, 18 h; 460 nm channel. The method in brief:
(§1)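 Cells were seeded at 4000 per well in assay medium containing 2% charcoal/dextran FBS and held 5 hrs at 37 C. Compounds were then added for 18 hrs. CCF4 substrate was applied for 2 hrs at room temperature before fluorescence reading.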

Experiment [16] has as its target Peroxisome proliferator-activated receptor delta (Homo sapiens) (UniProt Q03181). The experiment is described as above. The procedure, abridged: as §1
In experiment [17] the target is Peroxisome proliferator-activated receptor gamma (Homo sapiens) (UniProt P37231). Nature of the experiment: qHTS assay for small molecule antagonists of peroxisome proliferator-activated receptor gamma signaling (AID 588537; active = well fitted inhibition curve with a large enough effect in the signal ratio, with a control signal flat, not every such curve was filed as active; the % refers to the signal ratio;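 note: reporter cells co-stimulated with 50 nM rosiglitazone agonist during compound treatment; % of control where 0% means no effect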). The procedure, abridged: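 Step one: plate 3000 HEK293 UAS-bla cells per well in medium with 1% stripped serum and hold 6-6.5 h at 37 C. Step two: add compound and 50 nM agonist for 16 h. Step three: CCF4 loading, fluorescence read.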

Chain of Vitamin D3 receptor (Homo sapiens) (P11473 whole entry, looked up): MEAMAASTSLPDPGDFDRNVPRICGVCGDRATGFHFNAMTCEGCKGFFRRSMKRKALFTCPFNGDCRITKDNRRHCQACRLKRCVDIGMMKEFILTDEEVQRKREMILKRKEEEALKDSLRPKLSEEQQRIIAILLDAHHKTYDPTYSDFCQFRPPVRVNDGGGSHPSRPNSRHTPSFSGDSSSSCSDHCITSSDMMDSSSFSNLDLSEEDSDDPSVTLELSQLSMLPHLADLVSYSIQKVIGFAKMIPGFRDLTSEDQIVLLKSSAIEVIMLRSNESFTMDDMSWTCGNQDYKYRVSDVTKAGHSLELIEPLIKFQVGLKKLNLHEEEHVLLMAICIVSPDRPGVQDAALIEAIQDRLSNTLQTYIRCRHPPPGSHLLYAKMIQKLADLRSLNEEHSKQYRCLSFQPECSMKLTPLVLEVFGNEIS
Chain of Peroxisome proliferator-activated receptor gamma (Homo sapiens) (P37231 whole entry, looked up): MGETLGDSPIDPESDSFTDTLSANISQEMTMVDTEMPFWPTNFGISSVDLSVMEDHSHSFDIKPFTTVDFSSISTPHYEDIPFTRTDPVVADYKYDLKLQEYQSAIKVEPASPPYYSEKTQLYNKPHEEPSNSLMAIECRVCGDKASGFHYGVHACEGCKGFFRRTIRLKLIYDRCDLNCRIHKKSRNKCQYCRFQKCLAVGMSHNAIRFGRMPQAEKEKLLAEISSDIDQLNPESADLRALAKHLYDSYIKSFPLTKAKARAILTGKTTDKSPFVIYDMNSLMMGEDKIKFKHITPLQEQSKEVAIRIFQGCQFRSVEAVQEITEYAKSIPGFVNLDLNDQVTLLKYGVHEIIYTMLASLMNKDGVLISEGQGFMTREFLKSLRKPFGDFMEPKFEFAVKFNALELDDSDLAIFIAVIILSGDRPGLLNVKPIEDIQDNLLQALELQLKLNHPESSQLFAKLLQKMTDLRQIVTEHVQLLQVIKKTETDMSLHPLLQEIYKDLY
Chain of Glucocorticoid receptor (Homo sapiens) (P04150 whole entry, looked up): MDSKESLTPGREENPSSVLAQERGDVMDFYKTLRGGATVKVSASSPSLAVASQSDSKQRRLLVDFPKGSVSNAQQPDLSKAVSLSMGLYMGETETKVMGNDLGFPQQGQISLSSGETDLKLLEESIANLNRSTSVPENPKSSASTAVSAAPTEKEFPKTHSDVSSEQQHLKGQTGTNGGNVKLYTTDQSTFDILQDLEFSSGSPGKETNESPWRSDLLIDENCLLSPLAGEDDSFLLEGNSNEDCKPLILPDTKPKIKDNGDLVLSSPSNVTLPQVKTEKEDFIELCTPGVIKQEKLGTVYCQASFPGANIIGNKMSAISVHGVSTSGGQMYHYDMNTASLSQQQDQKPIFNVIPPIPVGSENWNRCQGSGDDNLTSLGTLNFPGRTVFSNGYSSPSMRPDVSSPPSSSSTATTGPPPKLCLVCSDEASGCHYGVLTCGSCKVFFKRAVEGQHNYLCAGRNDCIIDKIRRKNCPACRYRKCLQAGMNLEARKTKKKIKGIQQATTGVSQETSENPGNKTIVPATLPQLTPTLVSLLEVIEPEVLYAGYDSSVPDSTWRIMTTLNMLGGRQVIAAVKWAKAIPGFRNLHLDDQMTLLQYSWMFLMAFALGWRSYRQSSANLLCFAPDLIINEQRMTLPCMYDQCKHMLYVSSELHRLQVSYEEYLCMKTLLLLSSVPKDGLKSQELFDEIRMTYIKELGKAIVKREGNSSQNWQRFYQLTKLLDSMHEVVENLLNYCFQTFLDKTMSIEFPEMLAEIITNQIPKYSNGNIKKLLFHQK
Chain of Peroxisome proliferator-activated receptor delta (Homo sapiens) (Q03181 whole entry, looked up): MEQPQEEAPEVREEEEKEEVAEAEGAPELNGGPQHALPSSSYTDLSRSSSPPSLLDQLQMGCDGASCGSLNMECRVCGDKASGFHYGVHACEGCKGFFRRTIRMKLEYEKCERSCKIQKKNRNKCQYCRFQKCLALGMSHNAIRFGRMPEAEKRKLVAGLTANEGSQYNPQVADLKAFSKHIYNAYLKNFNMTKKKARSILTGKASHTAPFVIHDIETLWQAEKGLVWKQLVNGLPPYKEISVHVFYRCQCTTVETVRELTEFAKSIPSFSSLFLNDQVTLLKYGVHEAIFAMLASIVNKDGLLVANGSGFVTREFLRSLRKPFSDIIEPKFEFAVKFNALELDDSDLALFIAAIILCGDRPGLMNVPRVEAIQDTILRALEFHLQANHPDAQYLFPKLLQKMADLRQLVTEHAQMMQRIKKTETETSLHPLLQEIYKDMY
Chain of Estrogen receptor (Homo sapiens) (P03372 whole entry, looked up): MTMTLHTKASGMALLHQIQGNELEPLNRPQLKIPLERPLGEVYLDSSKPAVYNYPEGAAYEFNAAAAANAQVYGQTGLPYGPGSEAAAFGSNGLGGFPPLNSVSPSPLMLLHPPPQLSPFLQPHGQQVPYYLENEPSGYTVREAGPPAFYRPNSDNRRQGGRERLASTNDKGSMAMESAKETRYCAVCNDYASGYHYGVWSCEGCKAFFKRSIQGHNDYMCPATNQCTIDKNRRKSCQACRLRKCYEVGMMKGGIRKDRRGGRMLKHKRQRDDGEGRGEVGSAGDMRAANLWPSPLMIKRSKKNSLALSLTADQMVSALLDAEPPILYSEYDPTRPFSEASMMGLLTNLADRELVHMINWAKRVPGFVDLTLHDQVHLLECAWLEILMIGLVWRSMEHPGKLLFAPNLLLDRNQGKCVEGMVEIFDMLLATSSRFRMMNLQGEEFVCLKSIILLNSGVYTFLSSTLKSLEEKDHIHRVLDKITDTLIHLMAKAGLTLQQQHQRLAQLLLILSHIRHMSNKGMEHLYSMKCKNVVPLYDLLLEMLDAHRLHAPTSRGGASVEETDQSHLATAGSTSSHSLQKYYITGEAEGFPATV

For `CCCCC(CC)COCC1CO1` (stereo not given), the Potency result in [1], in [2], in experiment [3], in [5], in experiment [6] and in experiment [9] was “inactive” throughout. Besides, the call in experiment [4], in experiment [7], in experiment [8], in [11], in experiment [12] and in experiment [13] was inactive. Besides, the call in experiment [14] was inactive. The activation in experiment [10] is -12.2% (inactive).
As for `CCOc1cccc(N)c1`, the Potency result in experiment [1], in [2], in experiment [5], in experiment [6], in [9] and in experiment [16] was “inactive” each time. Further, the call in [4], in experiment [7], in [8], in experiment [12], in [17] and in experiment [13] was inactive. Moreover, the result in [14] was inactive. In addition, the max response in [15] was -10.6%.
For the compound `CCNS(=O)(=O)c1ccc(C)cc1`, the Potency result in experiment [1], in experiment [2], in experiment [3], in experiment [5], in [6] and in experiment [9] was “inactive” each time. Further, the Potency entry in experiment [16] was “inactive”. Also, the result in experiment [4], in [7], in [8], in [11] and in [12] was inactive. Further, the activation in experiment [10] was -0.758% (inactive). Moreover, the max response in [15] worked out at 8.52%.
Regarding `C=C(C)OC(C)=O`, the Potency entry in experiment [1], in experiment [2], in experiment [3], in experiment [5], in experiment [6] and in experiment [9] was “inactive” in each case. The call in [4], in experiment [7], in experiment [8], in [11], in experiment [12] and in experiment [13] was inactive. In addition, in experiment [10], the activation is -3.17% (inactive).
`O=C(O)c1ccc(Cl)cc1Cl`: the Potency result in [1], in experiment [5], in experiment [6] and in [9] was “inactive” in each case. The call in experiment [4], in [7], in [8], in experiment [11], in experiment [12] and in experiment [13] was inactive. In experiment [14], the result was inactive. Moreover, the activation in [10] is -5.78% (inactive).
For the compound `OC1CCCC1`, the Potency result in experiment [1], in experiment [3], in experiment [5], in experiment [6] and in [9] was “inactive” each time. Moreover, the outcome in [4], in [7], in experiment [8], in experiment [12], in [17] and in experiment [13] was inactive. Further, the outcome in experiment [14] was inactive. Further, the activation in [10] was 0.774% (inactive).
Regarding `CO[Si](CCCNCCC[Si](OC)(OC)OC)(OC)OC`, the Potency result in [1], in [2], in experiment [3], in [5], in experiment [6] and in [9] was “inactive” throughout. Besides, the result in [4], in [7], in experiment [8], in experiment [11], in experiment [12] and in experiment [17] was inactive. In addition, the call in experiment [13] and in experiment [14] was inactive. Moreover, the activation in experiment [10] was 5.31% (inactive).
Consider `O=C(O)c1cc(Cl)cc(Cl)c1`, for which the Potency result in experiment [1], in experiment [2], in [3], in experiment [5], in experiment [6] and in [9] was “inactive” throughout. The Potency entry in [16] is “inactive”. The compound was called inactive in experiment [4], in [7], in [8], in experiment [12] and in experiment [17]. In addition, the activation in experiment [10] was -5.57% (inactive). In addition, the max response in experiment [15] was 29.5%.
In the case of `Cc1ccc(Br)cc1`, the Potency result in [1], in [2], in experiment [3], in experiment [6], in experiment [9] and in experiment [16] was “inactive” in each case. Further, the compound was classed as inactive in [7], in [8], in experiment [11], in experiment [12], in experiment [17] and in [13]. In [14], the compound was classed as inactive. Besides, the max response in [15] stood at 4.44%.
Regarding `COc1ccc(N)c(OC)c1`, the Potency entry in experiment [1], in experiment [2], in [5], in [6] and in experiment [9] was “inactive” throughout. Moreover, the compound was called inactive in experiment [4], in [7], in experiment [8], in experiment [12], in [17] and in [13]. Moreover, the outcome in experiment [14] was inactive. Besides, in [10], the activation was 4.84% (inactive).
As for `CCOc1ccccc1N`, the Potency result in [1], in experiment [2], in experiment [3], in experiment [6] and in experiment [9] was “inactive” throughout. Also, the compound was called inactive in experiment [4], in [7], in experiment [8], in [11], in experiment [12] and in [13]. Moreover, the compound was classed as inactive in experiment [14]. In experiment [10], the activation was -6.27% (inactive).
For `Cc1cccc(C)c1`, the Potency entry in experiment [1], in experiment [2], in experiment [3], in [5], in experiment [6] and in experiment [9] was “inactive” throughout. The Potency result in [16] is “inactive”. The compound was classed as inactive in [4], in experiment [7], in experiment [8], in experiment [11], in experiment [12] and in experiment [17]. Further, the result in experiment [13] and in [14] was inactive. The max response in experiment [15] is -14.1%.
